Screening results from PubChem BioAssay.
The list is not random: actives were taken first. Their share in the collection is about 0.24%.
mcGAS inh = inhibitors of mouse cGAS. AID 1259399. Q8C6L5. 160,000 compounds, 0.15% hits. inhibition, % at 12.5 µM. recombinant cGAS, Kinase-Glo ATP depletion luminescence;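 note: 0% = negative control wells and 100% = reference inhibitor with no enzyme activity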
hcGAS lum = blocks human cGAS activity. Q8N884. recombinant h-cGAS, ATP depletion, Kinase-Glo luminescence. inhibition, % at 12.5 µM. 290,000 compounds, 0.081% hits. AID 1259398;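 note: 0% = vehicle reaction and 100% = reaction without DNA for no activity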
NPYLR7 ag = mosquito NPYLR7 agonism; 270,000 compounds, 0.15% hits; activation, % at 10 µM; HEK293T NPYLR7/Galpha15, GCaMP6s calcium fluorescence; in the data active = activation above about 40%;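 note: 0% = vehicle and 100% = reference agonist at the receptor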
* marks the source's active call; other numbers are inactive results; / = no result shown; ! = a repeat was not active. Cut-off read from the data, not from the text of the source, unless noted: active = inhibition above about 40%; inactive = the rest.

SMILES	mcGAS inh	hcGAS lum	NPYLR7 ag
O=C(c1cccnc1Oc1ccc(Cl)cc1)N1CCN(CCOC(c2ccccc2)c2ccccc2)CC1	-5	-1	3
Cc1ccc(N2C(=O)NC(=O)/C(=C/c3cn(C)c4ccccc34)C2=O)cc1	-1	-3	2
COCC1CN(C(=O)N(C)C)CC12CCNCC2 (stereo not drawn)	-6	-13	/
Cc1cc(C)cc(N2C(=O)NC(=O)/C(=C\c3ccco3)C2=O)c1	7	5	-8
COc1ccccc1[C@@H]1CN(C(=O)c2cnoc2C)[C@@H]2C3CCN(CC3)[C@@H]21	/	-3	-2
CC(=O)Nc1ccc(Cl)c(C(=O)NCCc2cnc[nH]2)c1	-16	-4	19
COC(=O)C(CCSC)NC(=O)c1cn(Cc2ccc(F)cc2)nn1 (stereo not drawn)	0	7	-13
CNC(=O)Oc1c(Br)cc2sc(=O)oc2c1Br	98*	-4	5
Clc1ccc(-c2noc3c2CN(CCc2c[nH]c4ccccc24)CC3)cc1	-11	-2	-7
O=[N+]([O-])c1cc(C(F)(F)F)cc2c1no[n+]2[O-]	/	0	10
O=C1NC(=O)N(c2ccc(Cl)cc2)C(=O)/C1=C/c1ccc([N+](=O)[O-])o1	47*	32	3
N#CC(C#N)=Cc1ccc(O)cc1	/	-7	4
O=c1c(O)c(-c2ccc(O)c(O)c2)oc2c(O)c(O)cc(O)c12	/	47*	-3
O=c1cccc2n1C[C@@H]1C[C@H]2CN(Cc2cc3n(n2)CCNC3)C1	/	-5	18
O=C1C=C2C(=CCOC2O)O1 (stereo not drawn)	106*	88*	/
CCn1nc(-c2cccs2)nc2c(=O)n(C)c(=O)nc1-2	59*	17	12
Cc1cc(N2CCN(C)CC2)c2nncn2n1	/	-8	20
O=C(COc1ccc(Cl)cc1)N1CCN(CC(OCc2c(F)cccc2F)c2ccc(Cl)cc2)CC1 (stereo not drawn)	-4	-2	5
O=C(O)c1ccccc1-c1c2cc(Br)c(=O)cc-2oc2[c]([Hg])c(O)c(Br)cc12	/	34	60*
Cc1ccc(C(C)C)c(OC(=O)N(C)C)c1CN(C)C	/	-2	-3
